This passage reports inhibition results from PubChem BioAssay AID2544 (Sanford-Burnham Center for Chemical Genomics, 2010).

The whole screen tested about 330,000 compounds, of which about 390 (0.12%) were called active. The sample as a whole holds a higher share of actives than the screen did. A number with no mark means an inactive call.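 How the source made its calls: active means inhibition reaching a set limit with compound at 10 µM in the primary screen (cut at about 35% in these data); inactive means the rest.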

Sequence of Intestinal-type alkaline phosphatase (Homo sapiens) (P09923 whole entry, looked up): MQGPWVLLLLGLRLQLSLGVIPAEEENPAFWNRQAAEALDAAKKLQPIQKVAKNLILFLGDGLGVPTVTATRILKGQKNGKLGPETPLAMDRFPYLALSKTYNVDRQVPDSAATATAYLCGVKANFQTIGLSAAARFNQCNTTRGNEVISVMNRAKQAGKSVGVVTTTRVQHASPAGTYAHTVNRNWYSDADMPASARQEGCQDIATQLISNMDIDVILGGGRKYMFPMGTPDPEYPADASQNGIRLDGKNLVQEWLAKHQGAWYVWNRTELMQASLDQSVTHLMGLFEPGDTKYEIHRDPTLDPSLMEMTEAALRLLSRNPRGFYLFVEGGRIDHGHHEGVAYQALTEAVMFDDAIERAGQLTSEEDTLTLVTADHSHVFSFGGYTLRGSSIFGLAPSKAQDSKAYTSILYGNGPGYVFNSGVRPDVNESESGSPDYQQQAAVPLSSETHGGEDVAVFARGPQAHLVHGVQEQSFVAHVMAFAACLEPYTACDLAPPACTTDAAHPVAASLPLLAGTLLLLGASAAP

This test concerns the target Intestinal-type alkaline phosphatase (Homo sapiens) (UniProt P09923). Put plainly: blockers of intestinal alkaline phosphatase activity – biochemical, luminescence, uHTS, primary screen (AID 2544).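 Further: plate controls were DMSO wells with enzyme for no effect and no-enzyme buffer wells for full effect.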 The note with it: purified IAP, CDP-Star luminescence, 30 min; at 10 µM; active compounds read high.
As a reminder, the inhibition is the drop in the measured response relative to a control, in per cent. In the case of `COc1ccc(N2CCN(C(=O)COC(=O)c3cccc(S(=O)(=O)Nc4ccccc4OC)c3)CC2)cc1`, the inhibition is 9.2%.

Regarding `O=C1N(c2ccc(Cl)cc2)C(c2ccc(Cl)cc2)N2CCCN12` (centres undefined), the inhibition is 0.2%.

Regarding `CS(=O)(=O)N(CC(=O)N1CCOCC1)c1cccc(Cl)c1Cl`, the inhibition was -16.2%.

In the case of `CCc1cc(CNC(=O)CC2C(=O)NCCN2CC2CCCCC2)on1` (centres undefined), the inhibition is -7.8%.

For `CN(Cc1ccccc1Cl)C(=O)C1CCC(=O)N(CCc2cccc(F)c2)C1` (centres undefined), the inhibition is -4.4%.

As for `CCOc1nnc(C)c2c(C)n(-c3cccc(Cl)c3)nc12`, the inhibition is -4.1%.

On to `O=C(CN(C(=O)c1csnn1)c1ccc(Br)cc1)NC1CCCC1`, for which the inhibition was -3.8%.

For `COc1ccc(C2=Nc3cc(C)ccc3OC2)cc1`, the inhibition was 41.5% (active).

As for `O=C(c1cccs1)N1CCC(c2nc3ccccc3s2)CC1`, the inhibition was 22.5%.

Take `O=C(NNC1=C(C(=O)C(F)(F)F)CCC1)c1ccncc1`: the inhibition is -34.2%.

For `O=C(O)C1=CCCN(CCON=C(c2ccccc2)c2ccccc2)C1`, the inhibition is -0.4%.

For the molecule `CN(C)/C=C1\C=C(c2ccccc2)OC1=O`, the inhibition was 0.7%.

Turning to `O=S(=O)(c1ccc(F)cc1)n1ccc(-c2cnc(-c3ccccc3)s2)n1`, the inhibition is 5.2%.

Turning to `COC(=O)C(C)Sc1ccc2nnc(-c3cccc(F)c3)n2n1` (centres undefined), the inhibition is -8.4%.

Consider `O=C(NCCN1CCOCC1)[C@H](Cc1ccccc1)N1C(=O)c2ccccc2C1=O`, for which the inhibition was 41.1% (active).

For the molecule `Cc1ccc(S(=O)(=O)Nc2ccc(F)c(S(=O)(=O)N3CCOCC3)c2)cc1`, the inhibition is -6.7%.

As to `CCc1c(C)nc(N)n2c(SCC(=O)NC3CCCCC3)nnc12`, the inhibition was -2.5%.

Regarding `COc1ccc2c(c1OC)C(=O)N(c1ccc(O)cc1)C2`, the inhibition is -4.8%.

For the molecule `CC(C)(C)c1ccc(/C=C2\Oc3c(ccc(O)c3CN3CCN(CCO)CC3)C2=O)cc1`, the inhibition was 8.9%.

Turning to `CCOC(=O)c1cn[nH]c1NC(=S)Nc1ccccc1`, the inhibition is 60.8% (active).

In the case of `CCOC(=O)Cc1csc(NC(=O)CN(C)S(=O)(=O)c2ccc3c(c2)CCC(=O)N3)n1`, the inhibition was -6.4%.

On to `CC(C)Oc1c(Br)cc(Br)cc1/C=N/NC(N)=S`, for which the inhibition was 14.7%.

As for `COc1ccc(CN2CCC(c3nc4ccc(Cl)cc4[nH]3)CC2)cc1`, the inhibition was -27.1%.

As to `Cc1ccn2c(=O)c(C(=O)NCCC3=CCCCC3)c(O)nc2c1`, the inhibition is 6.8%.

Consider `Cc1ccc(C(=O)N(CC(=O)NC2CCCC2)c2ccc(F)cc2)s1`, for which the inhibition was -20.5%.

For `COc1ccccc1C(=O)NCCC(=O)NN1C(=O)NC2(CCCCC2)C1=O`, the inhibition is 14.4%.

Take `CCOc1ccccc1NC(=S)N1CCN(c2cccc(C)c2C)CC1`: the inhibition was -5.2%.

In the case of `CCn1nnnc1SCC(=O)c1ccc(C)cc1C`, the inhibition is -4%.

As for `Cc1cc(C)nc(-n2ncc3c2CC(c2ccc(C(C)C)cc2)CC3=O)n1` (centres undefined), the inhibition is 3.4%.

In the case of `c1ccc(-c2nnc3n2NC(c2ccc4c(c2)OCO4)S3)cc1` (centres undefined), the inhibition was -10.6%.

Consider `CCCCc1ccc(NC(=S)N2CCCC(CO)C2)cc1` (centres undefined), for which the inhibition is 7.5%.

As for `COc1ccc(-c2cn3ccc(C)cc3n2)cc1`, the inhibition was -3.2%.

Take `Nc1nnc(SCC(=O)NCC(=O)Nc2ccc(F)c(F)c2F)s1`: the inhibition was -11.7%.

As for `CC(=O)Nc1ccc(S(=O)(=O)NCC(=O)OCC(=O)c2ccc[nH]2)cc1`, the inhibition was 5.4%.

Consider `COc1ccc(CNC(=O)c2c[nH]c3c(OC)cc(OC)cc3c2=O)cc1`, for which the inhibition is -24.3%.

As for `CC(=O)c1ccc(S(=O)(=O)Nc2ccc(-c3ccc4nncn4n3)cc2)cc1`, the inhibition is -1.5%.

As for `CCOC(=O)c1[nH]cnc1C(=O)NC1CCCCC1`, the inhibition is -28.7%.

On to `C=CCn1c(=S)sc2c(=O)[nH]c(C)nc21`, for which the inhibition is -10.3%.

As to `COCCNC(=O)/C(C#N)=C/c1cccc(OCc2ccccc2)c1`, the inhibition is 1.1%.

On to `COc1ccc(Cl)cc1-n1c(=S)sc2c(=O)n(-c3ccc(F)cc3)c(SCC(=O)O)nc21`, for which the inhibition was 10.8%.

For the molecule `CCOC(=O)N1CCN(S(=O)(=O)c2cc3c(cc2C)NC(=O)CO3)CC1`, the inhibition was -3.7%.

Take `O=c1c(/C=N/O)coc2ccc(Cl)cc12`: the inhibition was 54.1% (active).

For the molecule `O=C1CN(C(=O)COC(=O)c2cnc(Cl)c(Cl)c2)c2ccccc2N1`, the inhibition is 6.4%.

`CCN(C(=O)COC(=O)Cc1c(F)cccc1Cl)c1c(N)n(Cc2ccccc2)c(=O)[nH]c1=O`: the inhibition was -9.2%.

With `COc1ccccc1C(CNC(=O)c1ccc(C)c(S(=O)(=O)N2CCCCC2)c1)N(C)C` (centres undefined), the inhibition was -3.4%.

Consider `c1csc(-c2nnc(COc3ncnc4sccc34)o2)c1`, for which the inhibition is 13.5%.

With `COc1cccc(C(=O)n2ccc(-c3cccs3)n2)c1`, the inhibition is 0.5%.

As for `COC(=O)[C@H](C(C)C)n1c(C)c(C(C)=O)c(C(C)=O)c1C`, the inhibition was -6.9%.

Take `CN(CC(=O)Nc1cccc(F)c1)C(=O)C1CC(=O)N(CCc2ccccc2)C1` (centres undefined): the inhibition is 2.5%.

Consider `Cn1c(SCc2nc3ccccc3s2)nnc1-c1ccc2c(c1)OCO2`, for which the inhibition is 16.7%.

Regarding `Cc1cc(C(F)F)nn1CC(=O)NC1CCCCCC1`, the inhibition was 14%.

On to `c1ccc(CSCCc2ccncc2)cc1`, for which the inhibition is 39.6% (active).

In the case of `CN1CCN(CC(=O)C23CC4CC(CC(C4)C2)C3)CC1`, the inhibition was 4.5%.

On to `COc1ccc([N+](=O)[O-])cc1C1NN=C(c2cccc3ccccc23)S1` (centres undefined), for which the inhibition was -10.4%.

As for `O=C(NCCCN1CCCCC1)C1CC(=O)N(CCc2ccccc2)C1` (centres undefined), the inhibition was -4.4%.

Regarding `Cc1cccc(C(=O)Nc2ccc(C(=O)/C=C/c3cccs3)cc2)c1`, the inhibition was -7.8%.

Regarding `CCOc1ccc(NC(=O)CN(C)C(=O)CCSc2ccc(F)cc2)cc1OCC`, the inhibition is -1.7%.

For the molecule `FC(F)(F)c1ccnc(Oc2ccc(C3=NCCS3)cc2)c1`, the inhibition was 10.4%.

Consider `CCC(=O)c1ccc(OCC(=O)OCC(=O)NC2CCCCCC2)cc1`, for which the inhibition is 8.3%.
